Assay results as given in the supplement of paper PMC6555819.

How the values were obtained:
Experiment in all cases: PBM binding z-score (relative to random genomic background probes); higher = stronger binding; sequences stand for … in GC…GCGATTGACAGCGTAGAATGAAGG
[1] = tested on: RARb homodimer (NR concentration 270 nM)
How it was run: (§1)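 Random background probes are the reference for binding z-scores. These scores derive from regression-normalized fluorescence on custom Agilent 4×180K protein-binding microarrays incubated 1 h with ligand-free nuclear receptor dimers. Binding was detected with antibodies against each partner (one per run).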

[2] = tested on: RARg:RXRa (NR concentration 270 nM, RXRa partner concentration 90 nM)
How it was run: as §1

[3] = tested on: RARg homodimer (NR concentration 270 nM)
How it was run: as §1

[4] = tested on: RXRa DBDmut IVT, anti-RXR (DBD mutation: RXRa K156A/R161A, NR concentration 90 nM)
How it was run: as §1

[5] = tested on: RXRa homodimer (NR concentration 180 nM)
How it was run: as §1

[6] = tested on: THRa:RXRa (NR concentration 90 nM, RXRa partner concentration 90 nM)
How it was run: as §1

[7] = tested on: THRa homodimer (NR concentration 90 nM)
How it was run: as §1

[8] = tested on: VDR homodimer (NR concentration 270 nM)
How it was run: as §1

| Sequence | PBM binding z-score [1] | PBM binding z-score [2] | PBM binding z-score [3] | PBM binding z-score [4] | PBM binding z-score [5] | PBM binding z-score [6] | PBM binding z-score [7] | PBM binding z-score [8] |
| --- | --- | --- | --- | --- | --- | --- | --- | --- |
| ATATGTTGGTTAGGGTCATTCAGAAAGTAGGGAA | 3.19 | 3.79 | 2.71 | 2.64 | 5.05 | 4.08 | 3.71 | 4.01 |
| CTATGTACGTTAAGGGGGTCATTCAGTTTGAAAG | 3.65 | 4.57 | 3.69 | 2.99 | 5.04 | 3.86 | 2.71 | 5.96 |
| ATATGAAGGTTAGGGTCATTCAGAAAGTAGGGAA | 3.58 | 4.37 | 3.36 | 2.29 | 5.38 | 4 | 3.15 | 4.12 |
| CGAACTAGGTCACCAGGACAGAGAAGAGGTTGGA | 3.46 | 4.58 | 5.47 | 1.79 | 3.97 | 3.37 | 1.89 | 0.617 |
| CAAACTAGGTCACGAGGTCAAAGTCCGCTTCCCG | 5.59 | 7.56 | 6.9 | 3.1 | 7.59 | 4.76 | 4.67 | 4.9 |
| AGTCAAAGTTCTTCTAGGTAACGTAAGATATGCT | 0.172 | 0.404 | 0.586 | 1.41 | -0.133 | 1.71 | 0.292 | 0.746 |
| CCGAGTAGGTTACGAGGGGGCCTTCAGTGCGAAT | 0.846 | 2.15 | 1.32 | 0.265 | 0.978 | 2.11 | 0.4 | 0.498 |
